Assay outcomes: PubChem, several laboratories
tim10-1 inh: tim10-1 yeast growth inhibition; S. cerevisiae tim10-1 ts strain growth, BacTiter-Glo, 24 h; inhibition, % at 20 µM; actives 2.2% (n = 330,000); AID 463190;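 active = inhibition of at least 40%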;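 note: mutant grown at 25 °C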
NLRP3 yeast inh: blocks the NALP3 inflammasome reconstituted in yeast. Yeast reconstituted NLRP3/ASC/caspase-1, beta-gal luminescence, 24 h. inhibition, % at 10 µM. actives 0.39% (n = 330,000). AID 2825;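 active = inhibition of 50% or more; inactive = inhibition below 50%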
NALP1 inh: inhibitors of NALP1 inflammasome in yeast; S. cerevisiae NALP1/ASC/caspase-1 growth, X-gal OD620, 72 h; inhibition, % at 10 µM; actives 0.61% (n = 280,000); in the data active = inhibition mostly above about 24%, no sharp cut-off; inactive = mostly below about 32%
TIM10 inh: TIM10 yeast growth inhibition; S. cerevisiae TIM10 strain growth, BacTiter-Glo luminescence, 24 h; inhibition, % at 10 µM; actives 1.4% (n = 330,000); AID 463195;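 active = inhibition of 40% or more at the single tested concentration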;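 note: wild-type TIM10 isogenic control strain grown at permissive 25 °C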
tim23-1 inh: tim23-1 yeast growth inhibition; S. cerevisiae tim23-1 growth, BacTiter-Glo luminescence, 24 h; inhibition, % at 20 µM; actives 1.3% (n = 330,000);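 active = growth inhibition of the mutant yeast at or above 50%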;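 note: temperature-sensitive mutant grown at 25 °C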
V-ATPase pH: yeast V-ATPase proton transport regulation by pHLuorin; S. cerevisiae, pHLuorin cytosolic pH fluorescence; response, % at 10 µM; actives 0.37% (n = 350,000); AID 504577; in the data active = response mostly above about 7.3%, no sharp cut-off; inactive = mostly below about 5.4%; note: actives read high
TIM10 conf: confirmation of TIM10 yeast growth inhibitors; AID 463215; inhibition, % at 10 µM; actives 63% (n = 4,600); S. cerevisiae tim10 strain growth, BacTiter-Glo luminescence, 24 h; shares compounds with TIM10 inh;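 active = inhibition of yeast growth at or above a set limit in either of two replicates at 10 µM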; note: this counterscreen used the strain with wild-type TIM10
Numbers stand for hits. The list is not random: actives were taken first. Their share in the collection is about 4.2%.

CCOc1cc(/C=C2/SC(=S)N(C)C2=O)ccc1Oc1ccc([N+](=O)[O-])cc1[N+](=O)[O-] was read as tim10-1 inh inactive, NLRP3 yeast inh inactive, NALP1 inh inactive, TIM10 inh inactive and tim23-1 inh inactive.
Screening O=C(NCCc1ccccc1)c1ccco1 returned tim10-1 inh inactive, NLRP3 yeast inh inactive, NALP1 inh inactive, TIM10 inh inactive, tim23-1 inh inactive and V-ATPase pH inactive.
Screening COC(=O)C1(Cc2ccccc2)NC(c2ccc(F)cc2)C2C(=O)N(C)C(=O)C21 (stereo not drawn) returned tim10-1 inh inactive, NLRP3 yeast inh inactive, NALP1 inh inactive, TIM10 inh inactive, tim23-1 inh inactive and V-ATPase pH inactive.
Screening O=C(N/N=C/c1ccccc1OCc1ccccc1)c1cccnc1 returned tim10-1 inh inactive, NLRP3 yeast inh inactive, NALP1 inh inactive, TIM10 inh 40, tim23-1 inh inactive, V-ATPase pH inactive and TIM10 conf inactive.
Cc1cc(C)nc(SCC(=O)Nc2sc3c(c2C#N)CCC(C)C3)n1 (stereo not drawn) was read as tim10-1 inh inactive, NLRP3 yeast inh inactive, TIM10 inh inactive, tim23-1 inh inactive and V-ATPase pH inactive.
Screening CCCC(=O)Nc1nnc(S(=O)(=O)N(CC)c2ccc(OC)cc2)s1 returned tim10-1 inh inactive, NLRP3 yeast inh inactive, NALP1 inh inactive, TIM10 inh inactive, tim23-1 inh inactive and V-ATPase pH inactive.
`Cc1cc(-c2onc3ccc(Cl)cc23)ccc1O` gave tim10-1 inh inactive, NLRP3 yeast inh inactive, NALP1 inh inactive, TIM10 inh inactive, tim23-1 inh inactive and V-ATPase pH inactive.
COc1ccc(C(=O)/C=C/c2ccccc2F)c(OC(=O)c2ccc([N+](=O)[O-])cc2)c1 was read as tim10-1 inh inactive, NLRP3 yeast inh inactive, NALP1 inh inactive, TIM10 inh 44, tim23-1 inh inactive, V-ATPase pH inactive and TIM10 conf 41.
Cc1ccccc1OCC(=O)O/N=C(\N)c1ccncc1 was read as tim10-1 inh inactive, NLRP3 yeast inh inactive, NALP1 inh inactive, TIM10 inh inactive, tim23-1 inh inactive and V-ATPase pH inactive.
N/C(=N\OC(=O)/C=C/c1ccccc1)c1cccnc1 was read as tim10-1 inh inactive, NLRP3 yeast inh inactive, NALP1 inh inactive, TIM10 inh inactive, tim23-1 inh inactive and V-ATPase pH inactive.
For COc1cc(Cl)ccc1OCc1cc(C(=O)N2CCN(c3ccccn3)CC2)no1 the results were tim10-1 inh inactive, NLRP3 yeast inh inactive, NALP1 inh inactive, TIM10 inh 55, tim23-1 inh inactive, V-ATPase pH inactive and TIM10 conf 68.
`O=P(O)(CCc1ccccn1)CN1CCCCC1` gave tim10-1 inh inactive, NLRP3 yeast inh inactive, NALP1 inh inactive, TIM10 inh inactive, tim23-1 inh inactive and V-ATPase pH inactive.
For CCCN=C(C)c1c(-c2ccccc2)[nH]n(-c2nc3ccccc3s2)c1=O the results were tim10-1 inh inactive, NLRP3 yeast inh inactive, NALP1 inh inactive, TIM10 inh 45, tim23-1 inh inactive, V-ATPase pH inactive and TIM10 conf 40.
For COCC(=O)N1CCC(n2nccc2NC(=O)CCOc2ccccc2)CC1 the results were tim10-1 inh inactive, NLRP3 yeast inh inactive, NALP1 inh inactive, TIM10 inh inactive, tim23-1 inh inactive and V-ATPase pH inactive.
Screening Cc1cc2ncn(/N=C/c3ccc([N+](=O)[O-])o3)c2cc1C returned tim10-1 inh inactive, NLRP3 yeast inh inactive, NALP1 inh inactive, TIM10 inh 57, tim23-1 inh inactive, V-ATPase pH inactive and TIM10 conf 56.
`COc1ccccc1-c1cc(C(F)(F)F)nc(S(=O)(=O)CCCC(=O)NC(C)C)n1` gave tim10-1 inh inactive, NLRP3 yeast inh inactive, NALP1 inh inactive, TIM10 inh 42, tim23-1 inh inactive, V-ATPase pH inactive and TIM10 conf inactive.
Screening O=C(Nc1ccc2nn(-c3ccccc3)nc2c1)c1ccco1 returned tim10-1 inh inactive, NLRP3 yeast inh inactive, NALP1 inh inactive, TIM10 inh 54, tim23-1 inh inactive, V-ATPase pH inactive and TIM10 conf 51.
`CCN(CC(=O)NCC1CCCO1)S(=O)(=O)c1ccc2ccccc2c1` (stereo not drawn) gave tim10-1 inh inactive, NLRP3 yeast inh inactive, NALP1 inh inactive, TIM10 inh inactive, tim23-1 inh inactive and V-ATPase pH inactive.
COc1ccccc1N1CCN(C(=O)c2cc(-c3cccc(Cl)c3)on2)CC1 was read as tim10-1 inh inactive, NLRP3 yeast inh inactive, NALP1 inh inactive, TIM10 inh 43, tim23-1 inh inactive, V-ATPase pH inactive and TIM10 conf 31.
For Cc1cccc(NC(=O)c2ccc3ccccc3n2)c1C the results were tim10-1 inh inactive, NLRP3 yeast inh inactive, NALP1 inh inactive, TIM10 inh 45, tim23-1 inh inactive, V-ATPase pH inactive and TIM10 conf 32.
CCn1c(SCC(=O)N(C)C2CCCCC2)nc2cc(S(N)(=O)=O)ccc21 was read as tim10-1 inh inactive, NLRP3 yeast inh inactive, TIM10 inh 41, tim23-1 inh inactive, V-ATPase pH inactive and TIM10 conf inactive.
Screening COc1ccc(CNS(=O)(=O)c2ccc3c(c2)N(C(C)=O)CCO3)cc1 returned tim10-1 inh inactive, NLRP3 yeast inh inactive, NALP1 inh inactive, TIM10 inh 46, tim23-1 inh inactive, V-ATPase pH inactive and TIM10 conf inactive.
`CC(C)N(Cc1ccccc1)C(=S)NC(=O)C1(C)CC1(Cl)Cl` (stereo not drawn) gave tim10-1 inh inactive, NLRP3 yeast inh inactive, NALP1 inh inactive, TIM10 inh 41, tim23-1 inh inactive, V-ATPase pH inactive and TIM10 conf 33.
`Cc1ccc(NC(=S)NNC(=S)Nc2cccc(C(F)(F)F)c2)cc1` gave tim10-1 inh inactive, NLRP3 yeast inh inactive, TIM10 inh 53, tim23-1 inh inactive, V-ATPase pH inactive and TIM10 conf 48.
`Cc1ccc(C(=O)NC(=S)NCC(=O)c2ccccc2)cc1` gave tim10-1 inh inactive, NLRP3 yeast inh inactive, NALP1 inh inactive, TIM10 inh inactive, tim23-1 inh inactive and V-ATPase pH inactive.
`O=C(CSc1ncn(-c2ccccc2)n1)c1cccs1` gave tim10-1 inh inactive, NLRP3 yeast inh inactive, NALP1 inh inactive, TIM10 inh 48, tim23-1 inh inactive, V-ATPase pH inactive and TIM10 conf inactive.
`O=[N+]([O-])c1cccc(S(=O)(=O)c2ccc(NCCO)c([N+](=O)[O-])c2)c1` gave tim10-1 inh inactive, NLRP3 yeast inh inactive, NALP1 inh inactive, TIM10 inh inactive, tim23-1 inh inactive and V-ATPase pH inactive.
`Cn1cc(/C=C2\SC(=O)N(c3ccc(O)cc3)C2=O)c2ccccc21` gave tim10-1 inh inactive, NLRP3 yeast inh inactive, TIM10 inh 44, tim23-1 inh inactive, V-ATPase pH inactive and TIM10 conf 38.
